From PubChem BioAssay AID1851 (National Center for Advancing Translational Sciences (NCATS), 2009)
Out of some 16,000 compounds screened, about 5,100 (32%) were called active. Not shown: some 25% with an inconclusive outcome. Calls come from the whole dose curve; as a rule, active = well fitted curve in the direction sought with a large enough effect; inconclusive = small, poorly fitted or top-dose-only effect, or effect the other way; inactive = no such curve, though single readings can be large or run the other way. The list shows a part of the results. Some compounds were tested as several samples or in several runs, with calls that do not always agree.

Target: Cytochrome P450 3A4 (Homo sapiens) (UniProt P08684)
Sequence (P08684 whole entry, looked up): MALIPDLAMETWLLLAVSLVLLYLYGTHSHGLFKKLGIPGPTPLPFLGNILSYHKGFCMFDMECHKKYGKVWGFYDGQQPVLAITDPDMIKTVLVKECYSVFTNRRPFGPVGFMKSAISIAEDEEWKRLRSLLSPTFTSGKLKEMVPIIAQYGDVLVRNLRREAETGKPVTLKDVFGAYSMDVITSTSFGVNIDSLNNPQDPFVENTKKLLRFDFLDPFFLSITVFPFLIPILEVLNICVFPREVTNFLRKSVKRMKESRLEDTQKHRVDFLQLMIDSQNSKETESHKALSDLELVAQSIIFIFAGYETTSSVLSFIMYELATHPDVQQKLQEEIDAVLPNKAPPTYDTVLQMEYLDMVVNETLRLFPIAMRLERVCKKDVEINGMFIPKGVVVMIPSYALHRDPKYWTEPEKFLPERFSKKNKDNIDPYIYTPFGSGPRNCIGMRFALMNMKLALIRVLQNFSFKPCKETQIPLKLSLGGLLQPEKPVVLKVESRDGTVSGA
Test: Cytochrome panel assay with activity outcomes
Details: recombinant CYP, pro-luciferin dealkylation, luminescence, p450-cyp3a4; series mostly up to 57.1 µM; activity, negative = inhibition: at the top concentration
% is set by controls: 0 for no effect and ±100 for the full control effect.

Row | Structure (SMILES) | activity, negative = inhibition | AC50
1 | CNCCc1ccc(O)c(O)c1 | -18.3% (inactive) | 
2 | CC(C)(C)NC[C@H](O)c1ccccc1Cl | -11.1% (inactive) | 
3 | NCCc1c[nH]c2ccc(OC(=O)C(=O)O)cc12 | -35.7% [at 11.4 µM] (inactive) | 
4 | CNC(=O)OCC[N+](C)(C)C | -8.08% (inactive) | 
5 | COC(=O)N1CCC2(CCN(CC(C)C)CC2)CC1 | inactive | 
6 | CN1CCc2cccc(Cl)c2CC1 | -2.46% (inactive) | 
7 | C[C@@]12CC[C@H](O)C[C@@H]1CC[C@@H]1[C@@H]2CC[C@@]2(C)[C@@H](C3=CC(=O)OC3)[C@H](O)C[C@]12O | -21.4% [at 11.4 µM] (inactive) | 
8 | N[C@@H](Cc1cc(Br)c(O)c(Br)c1)C(=O)O | -16.7% [at 11.4 µM] (inactive) | 
9 | C[C@@H]1OC=C2[C@@H](O)[C@H]3O[C@H]3C(=O)[C@@]23[C@H]1[C@H]1C2=C([C@@H](O)[C@H]4O[C@@H]4C2=O)[C@@H]3O[C@@H]1C | -18.6% [at 11.4 µM] (inactive) | 
10 | C[N+]1(C)CCc2cc3c(cc2[C@@H]1[C@@H]1OC(=O)c2c1ccc1c2OCO1)OCO3 |  | 15.8 µM (active)
11 | COc1ccc(NC(=O)N2CCCC3(CCN(C(=O)Oc4ccccc4)CC3)C2)cc1 |  | 12.6 µM (active)
12 | N[C@H](Cc1o[nH]c(=O)c1Cl)C(=O)O | -20.3% (inactive) | 
13 | CC(=O)N1CCC2(CC1)CC(=O)c1cc(OCC(=O)N3CCN(C)CC3)ccc1O2 | 11.2% (inactive) | 
14 | CNC(=O)Oc1ccc2c(c1)[C@@]1(C)CCN(C)[C@@H]1N2C | inactive | 
15 | COc1ccc(C(=O)OC2C[C@H]3CC[C@@H](C2)N3C)cc1OC (some centres undefined) | -8.39% [at 25.6 µM] (inactive) | 
16 | CC(C)[C@@H]1CN[C@H](C(=O)O)[C@@H]1CC(=O)O | -9.31% (inactive) | 
17 | CN(C(=O)Cc1ccc(Cl)c(Cl)c1)[C@@H](CN1CCCC1)c1cccc(OCC(=O)O)c1 | -9.59% (inactive) | 
18 | CC(=O)OCC(=O)[C@@H]1CC[C@H]2[C@H]3CC[C@H]4C[C@@H](O)CC[C@]4(C)[C@@H]3C(=O)C[C@@]12C | -27.9% [at 25.6 µM] (inactive) | 
19 | COC(=O)[C@@H]1c2cc3c(c(O)c2[C@@H](O)C[C@]1(C)O)C(=O)c1c(O)cc2c(c1C3=O)O[C@H]1O[C@@]2(C)[C@@H](O)[C@H](N(C)C)[C@H]1O | -12% [at 11.4 µM] (inactive) | 
20 | CCN(CC)C1=NC(=[N+](CC)CC)c2ccccc21 | 21.8% (inactive) | 
21 | COC(=O)[C@@H](N)CCCN=C(N)N[N+](=O)[O-] | inactive | 
22 | N#CC(C#N)=Cc1cc(O)c(O)c(O)c1 |  | 10 µM (active)
23 | CCC(=O)O[C@@](Cc1ccccc1)(c1ccccc1)[C@@H](C)CN(C)C |  | 5.01 µM (active)
24 | Cc1ccc(S(=O)ON2CCC(C(=O)O)(c3ccccc3)CC2)cc1 (centres undefined) | -0.254% [at 11.4 µM] (inactive) | 

Row | Structure (SMILES) | activity, negative = inhibition | AC50
25 | O=C(O)C(C(=O)O)P(=S)(S)c1ccccc1 (centres undefined) | 8.13% [at 11.4 µM] (inactive) | 
26 | CC(C)CN1CCCC2(CCN(C(=O)c3ccncc3)CC2)C1 |  | 12.6 µM (active)
27 | CC[C@H]1CN2CC[C@@H]1C[C@H]2[C@@H](O)c1ccnc2ccc(OC)cc12 | 8.8% [at 25.6 µM] (inactive) | 
28 | CC(C)C12CN3CC(C(C)C)(CN(C1)C3c1cccnc1)C2=O (centres undefined) |  | 2.24 µM (active)
29 | Cc1c(C(=O)c2ccc3ccccc3c2)c2cccc3c2n1[C@H](CN1CCOCC1)CO3 |  | 7.94 µM (active)
30 | COc1ccc2[nH]cc(CCN)c2c1 | -6.61% (inactive) | 
31 | O=C(Nc1ccc(C(F)(F)F)cc1)c1cccn(Cc2ccc3c(c2)OC(F)(F)O3)c1=O | -21.3% (inactive) | 
32 | CC(=O)Nc1ccccc1C(=O)OCC(=O)c1ccc2ccccc2c1 | 7.07% (inactive) | 
33 | CC[C@H](CO)NC(=O)[C@@H]1C=C2c3cccc4c3c(cn4C)C[C@@H]2N(C)C1 | -17.3% (inactive) | 
34 | CCN1CCN(S(=O)(=O)c2ccc(Cl)nc2)CC1 | -12.9% (inactive) | 
35 | CC(=O)NBr | -3.28% (inactive) | 
36 | CN1[C@@H]2CC[C@H]1CC(OC(=O)c1cc(Cl)cc(Cl)c1)C2 (some centres undefined) | -16.8% (inactive) | 
37 | CCC(CC)C(=O)NC1CCSC1=O (centres undefined) | 10.8% (inactive) | 
38 | CCSCC[C@H](N)C(=O)O | 5.54% [at 11.4 µM] (inactive) | 
39 | Cn1c(O)c(C(c2ccccn2)c2c(O)n(C)c(=S)[nH]c2=O)c(=O)[nH]c1=S | -8.62% (inactive) | 
40 | O[C@@H]1[C@H](O)[C@H]2[C@@H](O)CCN2C[C@@H]1O | -12.5% (inactive) | 
41 | O=C(Nc1cccc2ccccc12)c1nn(C23CC4CC(CC(C4)C2)C3)cc1Br | -0.237% (inactive) | 
42 | CC[C@@H](CO)Nc1nc(NCc2ccccc2)c2ncn(C(C)C)c2n1 |  | 12.6 µM (active)
43 | C[C@]12CC[C@@H]3C(=CCc4cc(O)ccc43)[C@@H]1CCC2=O |  | 10 µM (active)
44 | C[N+](C)(C)[C@H](Cc1c[nH]c(=S)[nH]1)C(=O)O | -1.29% [at 11.4 µM] (inactive) | 
45 | CC(C)(C)c1cc(C=C(C#N)C#N)cc(C(C)(C)C)c1O |  | 3.16 µM (active)
46 | C[C@@H]1[C@@H](C)N1C[C@H](O)Cn1ccnc1[N+](=O)[O-] (some centres undefined) | -14.6% [at 11.4 µM] (inactive) | 
47 | COc1ccc(C2NCc3ccc4c(c3-n3cccc32)OCO4)cc1OC (centres undefined) |  | 5.01 µM (active)
48 | COc1cc(OC)c(/C=C2/C(=O)Nc3ccccc32)c(OC)c1 |  | 2.51 µM (active)

Row | Structure (SMILES) | activity, negative = inhibition | AC50
49 | N[C@@H](Cn1cc(I)c(=O)[nH]c1=O)C(=O)O | -21.8% (inactive) | 
50 | N[C@@H](Cn1ccc(=O)n(Cc2ccc(C(=O)O)cc2)c1=O)C(=O)O | -7.16% (inactive) | 
51 | Cc1cc[c]([Sb]2[O][C@H]([C@H](O)[C@H](O)C(=O)O)[C@@H](CO)[O]2)cc1 | 0.934% [at 11.4 µM] (inactive) | 
52 | CCNC[C@H](O)c1cccc(O)c1 | inactive | 
53 | CC(C)CCC[C@@H](C)[C@@H]1CC[C@@H]2[C@H]3CC[C@H]4C[C@@H](N)CC[C@@]4(C)[C@@H]3CC[C@]21C | 0.227% [at 11.4 µM] (inactive) | 
54 | Cc1ccc2cc3cc(C(=O)N4CCC5(CC4)OCCO5)oc3nc2c1 | inactive | 
55 | N[C@H](C(=O)O)c1cc(=O)[nH]o1 | -5.66% (inactive) | 
56 | C=C[C@]12CN(C)[C@H]3C1[C@@]1(C(=O)Nc4ccccc41)[C@H]1C[C@H]2[C@H]3CO1 | -22.4% [at 25.6 µM] (inactive) | 
57 | CC[C@@]1(O)C(=O)OCc2c1cc1n(c2=O)Cc2cc3c(NC(=O)CN)cccc3nc2-1 | 0.232% [at 11.4 µM] (inactive) | 
58 | C[N+]12CCC(CC1)[C@@H](OC(=O)C(O)(c1ccccc1)c1ccccc1)C2 | -11.8% [at 25.6 µM] (inactive) | 
59 | Cc1ccccc1-c1nc(CS(=O)CC(=O)N2CCC3(CC2)OCCO3)c(C)o1 (centres undefined) | 18.8% (inactive) | 
60 | NN=C(N)N | -9.75% (inactive) | 
61 | C[N+](C)(C)CCO | 10% (inactive) | 
62 | COC(=O)C[C@](O)(CCCC(C)(C)O)C(=O)O[C@@H]1C(OC)=C[C@]23CCCN2CCc2cc4c(cc2[C@H]13)OCO4 |  | 12.6 µM (active)
63 | CC(=O)N1CC[N+](C)(C)CC1 | -9.17% (inactive) | 
64 | C[C@@H](Cc1ccc(OCC(=O)O)cc1)NC[C@H](O)c1cccc(Cl)c1 |  | 25.1 µM (active) and inactive
65 | Oc1ccc([C@H](O)[C@@H]2CCCCN2)cc1O | -7.28% [at 11.4 µM] (inactive) | 
66 | CCN1C[C@@]2(COC)CC[C@H](OC)[C@]34[C@@H]1[C@]1(OCO[C@@]15C[C@@H](OC)C1C[C@H]3[C@H]5[C@@H]1OC)[C@H](O)[C@@H]24 | -11.6% [at 25.6 µM] (inactive) | 
67 | CC[C@@H]1[C@@H]2C[C@H]3[C@H]4N(C)c5ccccc5[C@@]45C[C@@H]([C@@H]2[C@@H]5O)N3[C@H]1O | 1.61% [at 25.6 µM] (inactive) | 
68 | C[C@]12CC[C@@H]3[C@H](CCC4=CC(=O)CC[C@]43C)[C@]1(O)CC[C@@]2(O)C(=O)CO | -0.348% [at 11.4 µM] (inactive) | 
69 | CN(C(=O)Cc1ccc(Cl)c(Cl)c1)[C@H](CN1CCCC1)c1ccccc1 |  | 6.31 µM (active)
70 | O=[N+]([O-])c1cc([As](=O)(O)O)ccc1O | -2.7% [at 25.6 µM] (inactive) | 
71 | N=C(N)c1ccc(-c2ccc(-c3ccc(C(=N)N)cc3)o2)cc1 | 3.4% [at 11.4 µM] (inactive) | 
72 | C[As+](C)(c1ccc(Br)c([N+](=O)[O-])c1)c1ccc(Br)c([N+](=O)[O-])c1.O=[N+]([O-])O | -4.86% [at 11.4 µM] (inactive) | 

Row | Structure (SMILES) | activity, negative = inhibition | AC50
73 | CN1C(=O)C(=Cc2ccc(N3CCCCCC3)o2)C(=O)N(C)C1=S |  | 3.98 µM (active)
74 | COC1=C[C@H]2C3=C([C@H]2C1=O)[C@H](NC(C)=O)CCc1cc(OC)c(OC)c(OC)c13 | inactive | 
75 | CN1C2C=C3C(C#N)=C(N)C(C#N)(C#N)[C@H](c4c(F)cccc4F)[C@H]3C1CC2 (some centres undefined) |  | 4.47 µM (active)
76 | COC(=O)[C@H]1C(=O)c2ccccc2O[C@@](C(=O)OC)(c2ccccc2)[C@@H]1c1ccccc1 |  | 3.98 µM (active)
77 | COc1ccc2c(c1)[C@]13CCCC[C@@H]1[C@H](C2)NCC3 |  | 15.8 µM (active)
78 | Oc1cccc2cccnc12 | -3.42% [at 11.4 µM] (inactive) | 
79 | Nc1ccc(S(=O)(=O)c2ccc(NCN3C(=O)NC(=O)C(=O)C3=O)cc2)cc1 |  | 2 µM (active)
80 | CCn1c(O)c(C(c2ccccn2)c2c(O)n(CC)c(=S)[nH]c2=O)c(=O)[nH]c1=S | -18.3% (inactive) | 
81 | CN(C)CS/C(N)=N/[C@H](O)C(Cl)(Cl)Cl | -7.61% [at 11.4 µM] (inactive) | 
82 | C[C@@]12CC[C@H](O)C[C@@H]1CC[C@H]1[C@@H]2C[C@@H](O)[C@]2(C)[C@@H](C3=CC(=O)OC3)CC[C@]12O | 2.53% [at 25.6 µM] (inactive) | 
83 | CN1CC[C@]2(C)c3cc(O)ccc3N(C)[C@@H]12 | -26.7% [at 25.6 µM] (inactive) | 
84 | Cc1sc2ccccc2c1CC1=NCCN1 | -5.52% (inactive) | 
85 | c1ccc(CN2CCN(Cc3ccc4c(c3)OCCO4)CC2)cc1 | -16.2% [at 11.4 µM] (inactive) | 
86 | COc1cc(CCN)ccc1O | -4.42% (inactive) | 
87 | O=[N+]([O-])c1ccc(S(=O)(=O)Cc2ccccc2)c([N+](=O)[O-])c1 |  | 0.316 µM (active)
88 | CCCN1CCC[C@@H]2Cc3nc(N)ncc3C[C@H]21 | -16.7% (inactive) | 
89 | C[C@@H](C(=O)OC1C[C@H]2CC[C@@H](C1)N2C)c1ccc(Br)cc1 (some centres undefined) | -5.24% (inactive) | 
90 | CNC[C@H](O)c1ccc(O)cc1 | -13% [at 25.6 µM] (inactive) | 
91 | Cc1noc(C)c1C(=O)N1CCC2(CCCN(CC(C)C)C2)CC1 | inactive | 
92 | COc1cc2c3cc1Oc1c(O)c(OC)cc4c1[C@@H](Cc1ccc(cc1)Oc1cc(ccc1O)C[C@H]3N(C)CC2)N(C)CC4 | -12.1% [at 11.4 µM] (inactive) | 
93 | Cn1c[n+](C)cc1C(O)c1ccccc1 (centres undefined) | 1.92% [at 2.29 µM] (inactive) | 
94 | C1CCc2nnnn2CC1 | -7.33% (inactive) | 
